Test results reported in PubChem BioAssay (NCATS).
Records with an inconclusive call do not appear. Calls of active or inactive are those of the source. The call rests on the fitted dose curve; in most records, active means well fitted curve in the direction sought with a large enough effect; inconclusive means small, poorly fitted or top-dose-only effect, or another doubt; inactive means no such curve, though single readings can be large; an effect the other way counts as inactive or inconclusive.

How the values were obtained:
[1] = qHTS of pediatric cancer cell lines to identify multiple opportunities for drug repurposing: Primary screen for Saos-2 cells (AID 1347097); further: nearly all actives have a fitted effect of over 40% in size; further: potency means the concentration at half of the fitted maximal effect
Method in brief: (§1)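 Phenotypic viability qHTS, 48 h compound exposure, CellTiter-Glo luminescence read-out; multi-concentration dosing so that potency and efficacy derive directly from the primary screen's curves.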

[2] = qHTS of pediatric cancer cell lines to identify multiple opportunities for drug repurposing: Primary screen for NB1643 cells (AID 1347099); further: nearly all actives have a fitted effect of over 50% in size; further: potency means the concentration at half of the fitted maximal effect
Method in brief: as §1

[3] = qHTS of pediatric cancer cell lines to identify multiple opportunities for drug repurposing: Primary screen for LAN-5 cells (AID 1347100); further: potency means the concentration at half of the fitted maximal effect
Method in brief: (§2)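 Viability after 48 h compound treatment at 37C, 500-1,000 cells/well, read as ATP luminescence with CellTiter-Glo. Primary screens used 11-point (MIPE, 0.78 nM-46 µM) or 8-point (NPC, 0.59 nM-46 µM) final concentrations; follow-up screens used 11-point dilutions.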

[4] = qHTS of pediatric cancer cell lines to identify multiple opportunities for drug repurposing: Primary screen for BT-12 cells (AID 1347101); further: nearly all actives have a fitted effect of over 25% in size; further: potency means the concentration at half of the fitted maximal effect
Method in brief: (§3)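 Cells (500-1,000/well) rested 5 h, then received compounds for 48 h; metabolically active cells were measured by CellTiter-Glo luminescence. Final concentrations spanned up to 46 µM (MIPE, 11-point) or 0.59 nM-46 µM (NPC, 8-point) in primary screens, 11-point in follow-ups.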

[5] = qHTS of pediatric cancer cell lines to identify multiple opportunities for drug repurposing: Primary screen for Rh18 cells (AID 1347102); further: nearly all actives have a fitted effect of over 65% in size; further: potency means the concentration at half of the fitted maximal effect
Method in brief: as §2

[6] = qHTS of pediatric cancer cell lines to identify multiple opportunities for drug repurposing: Primary screen for RD cells (AID 1347104); further: nearly all actives have a fitted effect of over 55% in size; further: potency means the concentration at half of the fitted maximal effect
Method in brief: as §1

[7] = qHTS of pediatric cancer cell lines to identify multiple opportunities for drug repurposing: Primary screen for MG 63 (6-TG R) cells (AID 1347105); further: nearly all actives have a fitted effect of over 50% in size; further: potency means the concentration at half of the fitted maximal effect
Method in brief: as §1

[8] = qHTS of pediatric cancer cell lines to identify multiple opportunities for drug repurposing: Primary screen for control Hh wild type fibroblast cells (AID 1347106);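 further: series mostly up to about 46 µM; a drop in luminescence marks cytotoxicity and a rise apparent proliferation; nearly all actives have a fitted effect of over 55% in size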
Method in brief: as §2

[9] = qHTS of pediatric cancer cell lines to identify multiple opportunities for drug repurposing: Primary screen for Rh30 cells (AID 1347107); further: series mostly up to about 46 µM; nearly all actives have a fitted effect of over 75% in size
Method in brief: as §2

[10] = qHTS of pediatric cancer cell lines to identify multiple opportunities for drug repurposing: Primary screen for Rh41 cells (AID 1347108); further: nearly all actives have a fitted effect of over 70% in size; further: potency means the concentration at half of the fitted maximal effect
Method in brief: as §1

[11] = qHTS of pediatric cancer cell lines to identify multiple opportunities for drug repurposing: Primary screen for OHS-50 cells (AID 1347103); further: nearly all actives have a fitted effect of over 40% in size; further: potency means the concentration at half of the fitted maximal effect
Method in brief: as §3

[12] = qHTS of pediatric cancer cell lines to identify multiple opportunities for drug repurposing: Primary screen for SK-N-SH cells (AID 1347098); further: nearly all actives have a fitted effect of over 65% in size; further: potency means the concentration at half of the fitted maximal effect
Method in brief: as §3

Measured: Potency

O=C1NC(=O)[C@@]2(CCOc3ccc(F)cc32)N1
not listed: [11] | [12]
inactive: all other assays above

O=C(O)c1ccccn1
not listed: [12]
inactive: all other assays above

CC(C(O)c1ccc(O)cc1)N1CCC(Cc2ccccc2)CC1 (stereo not drawn)
not listed: [7] | [11] | [12]
inactive: all other assays above

Cc1ncc(COP(=O)(O)O)c(C=O)c1O
not listed: [6] | [12]
inactive: all other assays above

CCN(CC)CCSC(=O)C(c1ccccc1)c1ccccc1
inactive: [1] | [12] | [4] | [7] | [8] | [9]
active: [2] 23.7 µM

COc1cc2[nH]c(=O)[nH]c(=O)c2cc1OC
not listed: [5] | [12]
inactive: all other assays above

Cc1cccc(C)c1NC(=O)CN(CC(=O)O)CC(=O)O
not listed: [12]
inactive: all other assays above

C=CCn1c(=O)n([C@@H]2O[C@H](CO)[C@@H](O)[C@H]2O)c2nc(N)[nH]c(=O)c21
not listed: [3] | [6] | [12]
inactive: all other assays above

Cc1cc(CC(=O)O)n(C)c1C(=O)c1ccc(Cl)cc1
not listed: [3] | [5] | [12]
inactive: all other assays above

Cc1ccc(C(C)C)cc2c(C)ccc1-2
not listed: [12]
inactive: all other assays above

OCC(O)CN1CCN(c2ccccc2)CC1 (stereo not drawn)
not listed: [6] | [11] | [12]
inactive: all other assays above

CN1CCC[C@@H]1Cc1c[nH]c2ccc(CCS(=O)(=O)c3ccccc3)cc12
not listed: [5] | [11] | [12]
inactive: all other assays above

CC[C@H]1CN2CCc3cc(OC)c(OC)cc3[C@@H]2C[C@@H]1C[C@H]1NCCc2cc(OC)c(OC)cc21
inactive: [9]
active: [1] 0.376 µM | [12] 0.433 µM | [3] 0.335 µM | [4] 0.347 µM | [5] 2.11 µM | [11] 0.347 µM | [6] 0.335 µM | [7] 2.11 µM | [10] 3.76 µM

c1ccc(CN(CC2=NCCN2)c2ccccc2)cc1
not listed: [6] | [11] | [12]
inactive: all other assays above

Nc1ncnc2c1ncn2[C@@H]1O[C@H](CO)[C@@H](O)[C@H]1O
not listed: [5] | [9] | [11] | [12]
inactive: all other assays above

[Cl][In]([Cl])[Cl]
active: [1] 8.63 µM | [11] 25.2 µM
not listed: [3] | [5] | [6]
inactive: all other assays above

CN(C)CCN(Cc1ccccc1)c1ccccn1
not listed: [3] | [9] | [11] | [12]
inactive: all other assays above

CN(C)CCOC(C)(c1ccccc1)c1ccccn1 (stereo not drawn)
not listed: [3] | [9] | [12]
inactive: all other assays above

CN1CCCCC1CCN1c2ccccc2Sc2ccc(S(C)=O)cc21 (stereo not drawn)
not listed: [5] | [11] | [12]
inactive: all other assays above

CC(COc1ccccc1)NC(C)C(O)c1ccc(O)cc1 (stereo not drawn)
not listed: [12]
inactive: all other assays above
